Broadly, the inhibition is the change of the read-out against control, counted positive when it falls.

Test [1] is described as follows: antimalarial activity against Dd2 strain (AID 2302;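 active = growth inhibition above 50% at the single 2 µM test dose, taken to imply half-maximal potency below 2 µM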;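 note: 0% = DMSO untreated growth and 100% = chloroquine plus artemisinin killed control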). To be noted: P. falciparum Dd2 in RBCs, LDH growth readout, 72 h; at 2 µM; hits give high values.
Test [2] is described as follows: HepG2 cytotoxicity, primary screen, cytotoxicity control for P. falciparum antimalarial project, cell-based, ATP luminescence (AID 2303;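 active = inhibition above 50%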;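 note: 0% = DMSO wells and 100% = digitonin-killed cells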). Conditions: HepG2 viability, 24-48 h, at 10 µM, hits give high values.
In test [3] the target is L-lactate dehydrogenase (Plasmodium falciparum (isolate CDC / Honduras)) (UniProt Q27743). The experiment in a line: PfLDH activity inhibition – cell lysate, 3D7 strain, counter-screen for P. falciparum growth inhibition project (AID 2304).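 Note: 0% = vehicle and 100% = reference inhibitor.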 To be noted: P. falciparum 3D7 crude extract, LDH APAD/NBT absorbance; at 2 µM; hits give high values. A general note: Counterscreens check selectivity or assay interference.

Test [4] is described as follows: inhibition of 3D7 malaria parasite growth – strain 3D7 (AID 2306).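 Note: 0% = DMSO wells and 100% = chloroquine plus artemisinin control wells.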 Conditions: P. falciparum 3D7 erythrocytic growth, LDH absorbance, 72 h; at 2 µM; hits give high values.
The target in test [5] is Calcium-dependent protein kinase 1 (Plasmodium falciparum (isolate 3D7)) (UniProt P62344). The test is described as follows: PfCDPK1 kinase inhibitors, biochemical, TCAMS library (AID 1159585; cut-off not given, nearly all actives have IC50 up to about 0.98 µM;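 note: inhibitors leave more ATP so luminescence rises with inhibition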). Conditions: recombinant PfCDPK1, Kinase-Glo ATP depletion luminescence. (In general: Kinase-Glo measures the ATP left after a reaction by luminescence.)
Test [6] addresses Plasmodium falciparum protein kinase 6 (PK6, PF3D7_1337100) (UniProt Q8IDW1). The experiment in a line: PfPK6 kinase inhibitors, biochemical, TCAMS library (AID 1159586). To be noted: recombinant PfPK6, Kinase-Glo ATP depletion luminescence.
Test [7] addresses Protein kinase 7 (PK7), Plasmodium falciparum 3D7 (PF3D7_0213400) (UniProt Q7YTF7). The experiment in a line: inhibition of Plasmodium PK7 catalytic activity – biochemical, TCAMS antimalarial set, Kinase-Glo luminescence (AID 1159587). To be noted: recombinant PfPK7, Kinase-Glo ATP depletion luminescence.
Test [8] has as its target Calcium-dependent protein kinase 4 (Plasmodium falciparum (isolate 3D7)) (UniProt Q8IBS5). The test is described as follows: PfCDPK4 kinase inhibitors, biochemical, TCAMS library (AID 1159588; cut-off not given, nearly all actives have IC50 up to about 0.91 µM). To be noted: recombinant PfCDPK4, Kinase-Glo ATP depletion luminescence.

A number with no mark means an inactive call. For part of these data: Measured potencies and affinities stand elsewhere. The source made the active and inactive calls. Unless noted, the rule behind the calls is not given here.

Chain of Protein kinase 7 (PK7), Plasmodium falciparum 3D7 (PF3D7_0213400) (Q7YTF7 1-343): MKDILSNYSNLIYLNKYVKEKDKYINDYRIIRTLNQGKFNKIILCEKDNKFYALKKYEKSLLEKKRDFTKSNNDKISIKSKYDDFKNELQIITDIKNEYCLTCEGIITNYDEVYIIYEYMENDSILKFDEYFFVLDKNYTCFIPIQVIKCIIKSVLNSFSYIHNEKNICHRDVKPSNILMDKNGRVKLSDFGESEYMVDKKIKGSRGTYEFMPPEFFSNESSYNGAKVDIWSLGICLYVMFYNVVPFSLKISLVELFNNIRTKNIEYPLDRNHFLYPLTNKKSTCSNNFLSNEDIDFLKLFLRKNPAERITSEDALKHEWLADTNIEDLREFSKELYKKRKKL
Chain of L-lactate dehydrogenase (Plasmodium falciparum (isolate CDC / Honduras)) (Q27743 whole entry, looked up): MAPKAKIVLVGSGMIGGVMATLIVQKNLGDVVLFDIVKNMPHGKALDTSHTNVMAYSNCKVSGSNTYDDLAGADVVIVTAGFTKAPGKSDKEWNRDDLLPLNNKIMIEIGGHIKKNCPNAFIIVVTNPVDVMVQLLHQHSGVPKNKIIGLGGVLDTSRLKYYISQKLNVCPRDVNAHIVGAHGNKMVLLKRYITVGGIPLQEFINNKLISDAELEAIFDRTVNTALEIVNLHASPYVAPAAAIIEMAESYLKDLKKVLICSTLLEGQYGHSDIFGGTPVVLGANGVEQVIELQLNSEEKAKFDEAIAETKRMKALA
Chain of Calcium-dependent protein kinase 4 (Plasmodium falciparum (isolate 3D7)) (Q8IBS5 whole entry, looked up): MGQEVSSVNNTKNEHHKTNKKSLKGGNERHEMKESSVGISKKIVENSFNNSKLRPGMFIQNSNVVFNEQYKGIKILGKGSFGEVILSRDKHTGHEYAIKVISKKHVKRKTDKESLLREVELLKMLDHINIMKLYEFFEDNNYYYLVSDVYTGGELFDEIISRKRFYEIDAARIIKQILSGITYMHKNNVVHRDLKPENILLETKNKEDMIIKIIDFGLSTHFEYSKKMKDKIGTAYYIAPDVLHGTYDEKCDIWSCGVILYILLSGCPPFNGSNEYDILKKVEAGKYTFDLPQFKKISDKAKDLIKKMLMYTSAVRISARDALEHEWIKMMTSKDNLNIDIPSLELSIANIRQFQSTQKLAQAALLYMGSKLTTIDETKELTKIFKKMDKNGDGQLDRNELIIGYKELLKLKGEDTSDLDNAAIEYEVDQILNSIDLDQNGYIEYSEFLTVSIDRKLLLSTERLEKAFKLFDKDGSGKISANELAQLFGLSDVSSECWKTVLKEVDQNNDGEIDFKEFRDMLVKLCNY
Chain of Plasmodium falciparum protein kinase 6 (PK6, PF3D7_1337100) (Q8IDW1 1-305): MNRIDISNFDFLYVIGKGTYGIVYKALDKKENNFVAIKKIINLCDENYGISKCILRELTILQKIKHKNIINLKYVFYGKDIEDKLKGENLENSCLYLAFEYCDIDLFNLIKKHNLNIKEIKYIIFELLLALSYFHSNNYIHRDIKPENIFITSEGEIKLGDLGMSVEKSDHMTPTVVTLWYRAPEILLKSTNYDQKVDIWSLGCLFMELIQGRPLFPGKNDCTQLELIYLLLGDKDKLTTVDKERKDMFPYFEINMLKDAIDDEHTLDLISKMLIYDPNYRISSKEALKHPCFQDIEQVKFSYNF
Chain of Calcium-dependent protein kinase 1 (Plasmodium falciparum (isolate 3D7)) (P62344 whole entry, looked up): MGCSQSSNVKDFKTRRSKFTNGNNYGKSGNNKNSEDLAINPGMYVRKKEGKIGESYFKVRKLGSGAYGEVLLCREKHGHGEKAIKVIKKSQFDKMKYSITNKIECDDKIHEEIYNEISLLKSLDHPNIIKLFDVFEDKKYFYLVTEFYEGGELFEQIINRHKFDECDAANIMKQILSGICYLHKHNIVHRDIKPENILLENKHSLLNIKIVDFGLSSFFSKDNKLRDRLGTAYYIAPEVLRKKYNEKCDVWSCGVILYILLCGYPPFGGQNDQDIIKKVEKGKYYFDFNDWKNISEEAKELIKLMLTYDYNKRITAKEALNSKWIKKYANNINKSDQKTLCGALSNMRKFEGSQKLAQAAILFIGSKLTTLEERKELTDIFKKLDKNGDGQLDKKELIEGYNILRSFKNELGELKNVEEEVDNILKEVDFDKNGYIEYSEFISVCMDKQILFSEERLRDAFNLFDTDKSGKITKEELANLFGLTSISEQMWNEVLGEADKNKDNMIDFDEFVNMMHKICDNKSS

In the case of `CCc1ccc2c(c1O)CCN(C)C2Cc1ccccc1Cl` (stereo not drawn), the growth inhibition in test [1] and in test [4] was 99% (active) throughout. The inhibition in test [2] is 13%; in test [3], -3%. Moreover, the outcome in test [5], in test [6], in test [7] and in test [8] was inactive.
On to `CCOC(=O)Cn1ccc2c(NCc3ccccc3)nc(C)nc21`, for which the values for the growth inhibition in test [1] and in test [4] were 0% and 96% (active), respectively. The inhibition was 64% (active) in test [2] and -1% in test [3]. The outcome in test [5], in test [6], in test [7] and in test [8] was inactive.
`Cc1[nH]c(C)c(-c2ccc(CCc3cccc(C(F)(F)F)c3)nc2)c(=O)c1Cl`: the growth inhibition is 97% (active) in test [1] and 99% (active) in test [4]. Further, the inhibition in test [2] is 28%; in test [3] it was -2%. Moreover, the result in test [5], in test [6], in test [7] and in test [8] was inactive.
Consider `CCCc1cc(OC)c(CC2c3cc(O)c(Cl)cc3CCN2C)cc1OC` (stereo not drawn), for which the growth inhibition in test [1] was 99% (active); in test [4] it was 100% (active). Besides, the inhibition in test [2] is 19%; in test [3], -5%. Further, the outcome in test [5], in test [6], in test [7] and in test [8] was inactive.
Turning to `O=C(NCCCCCN1CCC(c2c[nH]c3ccccc23)CC1)Nc1cccc(I)c1`, the growth inhibition was 11% in test [1] and 99% (active) in test [4]. The inhibition was 70% (active) in test [2] and -8% in test [3]. The result in test [5], in test [6], in test [7] and in test [8] was inactive.
`Cc1[nH]c(C)c(-c2ccc(Br)cc2)c(=O)c1Br`: the growth inhibition is 95% (active) in test [1] and 98% (active) in test [4]. The figures for the inhibition in test [2] and in test [3] were 9% and 6%, respectively. In addition, the outcome in test [5], in test [6], in test [7] and in test [8] was inactive.
For the molecule `Cc1ccc(O)c(-c2cc(C(=O)Nc3ccc(S(=O)(=O)N4CCCC(C)C4)cc3)[nH]n2)c1` (stereo not drawn), the growth inhibition was 97% (active) in test [1] and 96% (active) in test [4]. Besides, the values for the inhibition in test [2] and in test [3] were 27% and -2%, respectively. For the same molecule, the result in test [5], in test [6], in test [7] and in test [8] was inactive.
As for `CCCCCCNc1cc(C)nc(/N=C(\N)Nc2cccc(C(F)(F)F)c2)n1`, the growth inhibition in test [1] and in test [4] was 100% (active) in each case. For the same molecule, the inhibition in test [2] is 44%; in test [3], -2%. The result in test [5], in test [6], in test [7] and in test [8] was inactive.
Regarding `Cc1ccc(Oc2ccc(CNc3nc(Nc4cccc(F)c4)nc(Nc4cccc(F)c4)n3)cc2)cc1`, the growth inhibition is -2% in test [1] and 86% (active) in test [4]. For the same molecule, the inhibition was -5% in test [2] and -2% in test [3]. For the same molecule, the outcome in test [5], in test [6], in test [7] and in test [8] was inactive.
Regarding `O=C(Nc1cccc(N2CCC(NCCCc3ccncc3)CC2)c1)c1cccc(C(F)(F)F)c1`, the growth inhibition is 50% (active) in test [1] and 96% (active) in test [4]. The values for the inhibition in test [2] and in test [3] were 11% and 4%, respectively. Further, the result in test [5], in test [6], in test [7] and in test [8] was inactive.
In the case of `CCn1c(SC)nnc1C1CCCN(CC(=O)Nc2nc3ccc(OC)cc3s2)C1` (stereo not drawn), the figures for the growth inhibition in test [1] and in test [4] were 81% (active) and 97% (active), respectively. The inhibition in test [2] is -3%; in test [3] it was 0%. Moreover, the outcome in test [5], in test [6], in test [7] and in test [8] was inactive.
For `COc1ccc(Cc2nc(N=C(N)Nc3ccccc3)ccc2OC)cc1`, the growth inhibition is 68% (active) in test [1] and 93% (active) in test [4]. In addition, the inhibition is 40% in test [2] and 2% in test [3]. Besides, the outcome in test [5], in test [6], in test [7] and in test [8] was inactive.
On to `O=C(/C=C/c1ccc(Cl)cc1)Nc1ccc2nc(CN3CCCC3)ccc2c1`, for which the growth inhibition in test [1] is 30%; in test [4], 85% (active). In addition, the inhibition was 47% in test [2] and -2% in test [3]. The result in test [5], in test [6], in test [7] and in test [8] was inactive.
Consider `CC(C)(C)c1ccc(-c2cc(C(=O)N[C@@H](CO)C(=O)O)on2)cc1` (tested in a mixture with another compound), for which the results for the growth inhibition in test [1] and in test [4] were -2% and 87% (active), respectively. The inhibition in test [2] is 1%; in test [3], -1%. Also, the result in test [5], in test [6], in test [7] and in test [8] was inactive.
As for `CCCCCCSc1nnc(COc2cccc3ccccc23)n1-c1ccc(OC)cc1`, the growth inhibition in test [1] is 100% (active); in test [4], 99% (active). The inhibition in test [2] is 19%; in test [3], 3%. Moreover, the result in test [5], in test [6], in test [7] and in test [8] was inactive.
With `COc1ccc(Nc2nccc(-c3c(-c4cccc(NC(=O)c5c(F)cccc5F)c4)nn4ccccc34)n2)cc1Cl`, the growth inhibition in test [1] was 71% (active); in test [4], 95% (active). Also, the inhibition in test [2] was 61% (active); in test [3], -1%. Besides, the outcome in test [5], in test [6], in test [7] and in test [8] was inactive.
Regarding `N#Cc1cccc(CN(Cc2ccc(Cl)c(Cl)c2)S(=O)(=O)c2cccc([N+](=O)[O-])c2)c1`, the growth inhibition in test [1] was 73% (active); in test [4] it was 100% (active). In addition, the values for the inhibition in test [2] and in test [3] were 3% and -8%, respectively. The outcome in test [5], in test [6], in test [7] and in test [8] was inactive.
Consider `CS(=O)(=O)N1CC2(CCN(CCC(NC(=O)Nc3ccccc3)c3ccc(Cl)c(Cl)c3)CC2)c2ccccc21` (stereo not drawn), for which the figures for the growth inhibition in test [1] and in test [4] were 72% (active) and 99% (active), respectively. Also, the figures for the inhibition in test [2] and in test [3] were 23% and 5%, respectively. The result in test [5], in test [6], in test [7] and in test [8] was inactive.
In the case of `CC(C)Cc1nc2nc(N)nc(N)c2cc1C(C)C`, the growth inhibition in test [1] is 3%; in test [4] it was 96% (active). In addition, the inhibition in test [2] is 67% (active); in test [3], 4%. Also, the outcome in test [5], in test [6], in test [7] and in test [8] was inactive.
Take `Nc1nc(N)c2nc(C3CC=CCC3)c(N)nc2n1` (stereo not drawn): the growth inhibition in test [1] is 0%; in test [4], 95% (active). Besides, the values for the inhibition in test [2] and in test [3] were 67% (active) and -5%, respectively. For the same molecule, the result in test [5], in test [6], in test [7] and in test [8] was inactive.
On to `CC1(C)N=C(N)N=C(N)N1c1ccccc1`, for which the growth inhibition in test [1] was 1%; in test [4], 98% (active). For the same molecule, the inhibition in test [2] is 16%; in test [3] it was -4%. The result in test [5], in test [6], in test [7] and in test [8] was inactive.

The values above are taken from PubChem BioAssay.
